High-throughput results (PubChem BioAssay)
HCV inhibitor: qHTS Assay for Inhibitors of Hepatitis C Virus (HCV) | Huh7.5.1 HCVcc-Cre infection, luciferase reporter, 44 h | Potency, µM (doses to about 41.8 µM), without a hit: top-dose activity change, negative = inhibition, hits mostly inhibitors | hit rate 3.4% among 340,000 | AID 651820, 2012; active means well fitted inhibition curve with a large enough effect; inconclusive means small, poorly fitted or top-dose-only effect, or another doubt; inactive means no such curve, though single readings can be large or run the other way; further: potency means the concentration at half of the fitted maximal effect
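Cells seeded at 1,000/well and cultured 4 h, then compounds added followed by HCVcc-Cre virus (~0.5 moi). After 44 h further culture, luciferase substrate was added, plates held 15 min at room temperature, and luminescence read for 15 sec.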
Marburg entry inh: qHTS for inhibitors of binding or entry into cells for Marburg Virus; Marburg virus pseudotyped entry inhibition, cell reporter; Potency, µM (doses to about 37.8 µM), without a hit: top-dose activity change, negative = inhibition, hits mostly inhibitors; hit rate 1.8% among 300,000; calls by dose curve; tested in HEK293 cells; further: potency means the concentration at half of the fitted maximal effect
HCMV antiviral: qHTS Assay for inhibitors of the human cytomegalovirus (HCMV). activity change, negative = inhibition, % at 57.5 µM. HFF cells, HCMV-luciferase reporter, 72 h; hits give low values. hit rate 4.5% among 410,000; in the data active means activity change below about -60%; inconclusive means no clear call, values can overlap the other calls; inactive means above about -39%
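Steps: HFFs plated, 16 h 37C; compounds added; HCMV-luciferase added to MOI 1 PFU/cell; 72 h 37C; OneGlo reagent, 5 min room temperature; luminescence read, normalized to controls.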
FMDV inh: High Throughput Screening for Foot and Mouth Disease Virus Antivirals. FMDV antiviral cell-based qHTS. Potency, µM (highest dose often 57.9 µM), for inactives: at the highest dose activity change, negative = inhibition, most hits filed as inhibitors. hit rate 1.2% among 410,000. AID 1159524, 2015; calls by dose curve; tested in HEK293T cells; further: read-out not given here; potency means the concentration at half of the fitted maximal effect; nearly all actives have a fitted effect of over 45% in size
LASV entry inh: qHTS for Inhibitors of binding or entry into cells for Lassa Virus | Lassa virus pseudotype entry inhibition, cell reporter | Potency, µM (series often up to 37.9 µM), for the others: at the top dose activity change, negative = inhibition, usual class: inhibitors | hit rate 1.2% among 300,000; calls by dose curve; tested in HEK293 cells; further: potency means the concentration at half of the fitted maximal effect; nearly all actives have a fitted effect of over 50% in size
An asterisk follows results filed as active; ? = inconclusive; . = no result given; ! = not confirmed by another sample; [ ] = another dose, or the depositor's remark. Hits are enriched below; roughly 7.9% of the tested compounds scored in any of these assays. On the % scale 0 is the no-effect control and ±100 the full control effect.

SMILES	HCV inhibitor	Marburg entry inh	HCMV antiviral	FMDV inh	LASV entry inh
COc1ccc(-c2cc(-c3ccc(F)cc3)nc3c2COc2ccc(F)cc2-3)cc1	.	?	33	1%	-2%[46.1 µM]
CC1=C(C(=O)Nc2ccccc2)C(c2ccco2)NC(=O)N1 (stereo not given)	8%	10%	-97*	-21%	0%
COc1ccc(O)c(/C=N/Nc2nc(C)cc(-c3ccccc3)n2)c1	4µM*	?	-26	-19%	2%
O=Cc1cc2ccccc2nc1SCc1ccc(Cl)c(Cl)c1	7%	2.2µM*	-92*	?	?
Cc1cc(C(=O)C(=O)O)c(C)n1-c1ccc(Cl)cc1	8%	-7%[46.1 µM]	-32	0%	19%[46.1 µM]
CCC(C)Sc1cc(C(F)(F)F)c(C(=O)Nc2ccc(Cl)cc2)cn1 (stereo not given)	22µM*	?	-33	?	?
COc1ccc(C(=O)Nc2ccc(-n3nncc3-c3ccc(OC)c(OC)c3)cc2)cc1	.	.	266	-19%	?
O=[N+]([O-])c1cccc(S(=O)(=O)Nc2nc3ccccc3nc2Nc2cccc(S(=O)(=O)N3CCCCC3)c2)c1	10µM*	.	-100*	?	.
CN(C)c1ccc(/C=C(\NC(=O)c2ccccc2)C(=O)NCc2cccnc2)cc1	-7%	12%[46.1 µM]	-6	32%	13%[46.1 µM]
Cc1cc(C(=O)N2CCCC(C(=O)c3cccc(C(F)(F)F)c3)C2)n[nH]1 (stereo not given)	?	.	-35	-15%	.
COc1ccc(-c2nc3scc(CCNC(=O)c4cccc(Br)c4)n3n2)cc1	.	.	-30	-19%	7%[46.1 µM]
CCOC(=O)Cc1ccc(NC(=O)Nc2cccc(OCc3cc(=O)n4cc(C)ccc4n3)c2)cc1	.	.	28	-12%	-16%[46.1 µM]
O=C(NCCOc1ccc(Cl)cc1)c1cccc(S(=O)(=O)N2CCCC2)c1	16µM*	.	-68*	?	.
CCOC(=O)c1c(N)sc(C(=O)Nc2ccccc2)c1C	11µM*	.	79	2%	.
Cc1ccc(C(=O)NC(C)c2ccc(-n3ccnc3)cc2)cc1S(=O)(=O)N1CCOCC1 (stereo not given)	?	-1%	-97*	10%	15%
COc1ccc(S(=O)(=O)N2CCOCC2)cc1NC(=O)c1ccncc1	7%	.	-38	3%	.
O=C1c2cccc(NCCNCCO)c2C(=O)c2cccc(NCCNCCO)c21	?	5µM*	-99*	0%	?
COC(=O)c1ccccc1NC(=O)CN1C(=O)COc2ccc(Cl)cc21	.	-20%[46.1 µM]	-3	-25%	-12%[46.1 µM]
CC(C)CN(CC(C)C)c1nc(-c2ccc(Cl)cc2)nc2ccccc12	.	8%[46.1 µM]	21	-21%	12%[46.1 µM]
CC(=O)c1cccc(NC(=O)c2ccc(S(=O)(=O)N3CCCC3)cc2)c1	1%	3%[46.1 µM]	-6	-13%	7%[46.1 µM]
CCC(C)NC(=O)c1ccccc1-c1ccccc1C(=O)NC(C)CC (stereo not given)	26%	17%[46.1 µM]	27	-8%	?
Cc1nn(-c2ccccc2)c2c1N(CC(=O)N1CCN(c3ccccc3F)CC1)C(=O)CS2	.	.	-4	0%	-27%[46.1 µM]
Fc1cccc(-c2cc3cnc(Nc4cccc(C(F)(F)F)c4)cc3[nH]2)c1	.	.	-37	.	.
CCOC(=O)C1CCN(C(=O)C2CCN(C3=NS(=O)(=O)C(c4ccc(C)c(C)c4)=C3C)CC2)CC1	.	13%[46.1 µM]	-1	0%	.
COc1ccc(/C=N\NC(=O)c2ccccc2F)cc1COc1ccc(F)cc1F	?	?	-80*	-2%	?
SMILES	HCV inhibitor	Marburg entry inh	HCMV antiviral	FMDV inh	LASV entry inh
O=C1C=C(N2CCCCC2)c2ccccc2C1=O	7.1µM*	?	-97*	22µM*	8.9µM*
O=C(Nc1ccccc1)Nc1ccc2snnc2c1	11µM*	?	11	20%	10%
CCc1nnc(NC(=O)CSc2nccn2Cc2ccc(Cl)cc2)s1	.	.	-8	-26%	-17%[46.1 µM]
Cc1c(NC(=O)c2ccc(Cl)cc2)cc(C(C)C)c(O)c1S(=O)(=O)c1ccc(Cl)cc1	.	?	-10	39%	1%[46.1 µM]
CCc1nc2ccc(C(=O)Nc3ccc4c(c3)OCO4)cc2nc1CC	2µM*	10%	-31	49%	-17%
Nc1nc(NCc2ccco2)nc(N2CCCCC2)c1[N+](=O)[O-]	-5%	10µM*	24	-22%	1%
Cc1ccc(CCNC(=O)CCCn2nc(C)c3c(C)n(-c4ccccc4)nc3c2=O)cc1	.	.	-11	-22%	24%[46.1 µM]
COc1cc(NS(=O)(=O)c2ccc(N/C=C(\C#N)c3nc4cc(Cl)ccc4o3)cc2)nc(OC)n1	-11%	?	-86*	?	?
CN1CCN(C(=S)c2ccc(N(C)C)cc2)CC1	-6%	9%	-108*	25%	-9%
CCCn1c(N)c(C(=O)CSc2nc3ccccc3s2)c(=O)[nH]c1=O	?	?	-66*	?	?
COc1ccc(-c2oc3ccc(N4CCOCC4)cc3c2C#CC2(O)CCCCC2)cc1	10µM*	.	5	15%	.
O=C(NNC1=NCCCCC1)c1cccc([N+](=O)[O-])c1	0%	-5%[46.1 µM]	0	9%	15%[46.1 µM]
COc1cc(CN(C)Cc2cc(=O)oc3cc(C)c(Cl)cc23)ccc1OC(F)F	10µM*	?	-20	?	?
CCOc1ccc2nc(N3CCC(C(=O)N4CCN(c5ccccn5)CC4)CC3)sc2c1	6.3µM*	6%	.	14µM*	.
O=C(NN=C1C[C@@H](O)[C@H](O)[C@H]2[C@@H]3C(=O)N(c4cccc(Oc5ccccc5)c4)C(=O)[C@@H]3CC[C@H]12)OCc1ccccc1	.	4%[14.2 µM]	.	.	?
COc1ccccc1C(=O)Nc1ccccc1OCc1cc(=O)n2c(C)csc2n1	.	9%[46.1 µM]	16	-16%	22%[46.1 µM]
CC(C)c1cccc(-c2nc3c(NCc4cccc(N(C)C)c4)nccc3[nH]2)c1	.	.	0	.	.
Oc1c(C(c2cccc(Cl)c2)N2CCOCC2)sc2nc(-c3ccco3)nn12 (stereo not given)	.	.	18	-8%	14%[46.1 µM]
Cc1ccc2c(c1)Oc1ccc(NC(=O)CCCl)cc1C(=O)N2	?	.	-90*	-6%	.
